PubChem BioAssay (NCI)
About 79,000 compounds went through this panel and 15% of them were active in at least one assay; those are over-represented in the sample as a whole. The source made the active and inactive calls. No stated cut-off is given here; in the data, active means growth inhibition above about 70%; inactive means the rest.

Tests used:
[1] = NCI Yeast Anticancer Drug Screen. Data for the rad50 strain (AID 155);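 further: 0% = growth of vehicle-only cultures of the same strain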; conditions: S. cerevisiae rad50 strain growth inhibition; at 50.0 µM; hits give high values
Procedure, shortened: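 Growth of the mutant yeast was measured after compound exposure and referenced to vehicle-treated cultures.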

[2] = NCI Yeast Anticancer Drug Screen. Data for the mec2-1 strain (AID 157); conditions: S. cerevisiae mec2-1 strain, at 50.0 µM, hits give high values
Procedure, shortened: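 Yeast mec2-1 mutant treated with compound. Readout: growth inhibition vs vehicle controls.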

[3] = NCI Yeast Anticancer Drug Screen. Data for the sgs1 mgt1 strain (AID 161);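 further: 0% = growth of cultures given vehicle only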; conditions: S. cerevisiae sgs1 mgt1 strain, at 50.0 µM, hits give high values
Procedure, shortened: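 Inhibition of yeast growth, normalised to vehicle-treated controls, is reported for a strain bearing genetic alterations in DNA damage repair.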

[4] = NCI Yeast Anticancer Drug Screen. Data for the cln2 rad14 strain (AID 165);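 further: 0% = growth equal to vehicle treated cultures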; conditions: S. cerevisiae cln2 rad14 strain, at 50.0 µM, hits give high values
Procedure, shortened: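 cln2 rad14 yeast strain; compound exposure; growth inhibition read vs vehicle controls.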

[5] = NCI Yeast Anticancer Drug Screen. Data for the bub3 strain (AID 167); conditions: S. cerevisiae bub3 mutant strain, at 50.0 µM, hits give high values
Procedure, shortened: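 Whole-cell yeast assay. The mutant strain was incubated with compounds, and growth inhibition was determined by comparison with vehicle-treated cells.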

[6] = NCI Yeast Anticancer Drug Screen. Data for the mlh1 rad18 strain (AID 175); conditions: S. cerevisiae mlh1 rad18 strain growth inhibition; at 50.0 µM; hits give high values
Procedure, shortened: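 Yeast w/ defined DNA-repair lesions; compound exposure; growth vs vehicle controls → % inhibition.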

Measured: growth inhibition

CCOC(OCC)c1ccc(C(F)(F)F)cc1.[C-]#[O+].[C-]#[O+].[C-]#[O+].[Cr]
inactive: [1] 14.2% | [2] 0.8% | [3] 25.8% | [4] 4.85% | [5] 20.4% | [6] 26.2%

FC(F)(F)c1ccc2c(c1)N(CCCl)c1ccccc1S2
inactive: [1] 4.3% | [2] -8.05% | [3] -2.4% | [4] -79.2% | [5] 1.5% | [6] -4.6%

CC1CCC2C(C)C(=O)OC3OC4(C)CCC1C32OO4 (configuration not stated)
inactive: [1] -7.55% | [2] 4.2% | [3] -8.05% | [4] 27.8% | [5] 18.2% | [6] 2.7%

NC(CP(=O)(O)O)C(=O)O (configuration not stated)
inactive: [1] 0.4% | [2] 5.7% | [3] -31.1% | [4] -55.2% | [5] -32.4% | [6] -37.6%

CCCCC(CC)COP(OCC(CC)CCCC)OCC(CC)CCCC (configuration not stated)
inactive: [1] 22.1% | [2] -14.4% | [3] -18.9% | [4] -37.5% | [5] -7.25% | [6] -6.95%

CC1CCC2C(C)C3C(CC4C5CCC6CC(O)CCC6(C)C5CCC43C)N2C1 (configuration not stated)
inactive: [1] 17.1% | [2] 23.4% | [3] 17.5% | [4] -29.1% | [5] -18.4% | [6] 15.7%

COC(=O)CP(=O)(OC)OC
inactive: [1] 5.3% | [2] -24.1% | [3] 1.8% | [4] -3.15% | [5] 1% | [6] 7.2%

CC(Br)C(=O)C(CCN(C)C)(c1ccccc1)c1ccccc1 (configuration not stated)
inactive: [1] 17.6% | [2] -0.05% | [3] 7.95% | [4] -6.4% | [5] 21.8% | [6] 17.1%

CC(C)CC(C)(C)COP(=S)(OCC(C)(C)CC(C)C)OCC(C)(C)CC(C)C
inactive: [1] 13.6% | [2] -15% | [3] 0.8% | [4] -37% | [5] -8.75% | [6] 10.6%

c1ccc(OP(Oc2ccccc2)(c2ccccc2)(c2ccccc2)c2ccccc2)cc1
inactive: [1] 6.05% | [2] 6.6% | [3] 13.4% | [4] -16.4% | [5] -5.1% | [6] -42.6%

CC(C)(C)[CH2][Sn]([Cl])([CH2]C(C)(C)C)[CH2]C(C)(C)C
inactive: [3] 21.8%
active: [1] 99% | [2] 99.3% | [4] 99% | [5] 99.2% | [6] 99%

CCOP(=O)(OCC)Oc1ccncc1
inactive: [1] -2.8% | [2] -0.3% | [3] -7.6% | [4] -4.25% | [5] 7.75% | [6] 4.1%

CC[As](=O)(O)c1ccc(OC)c(I)c1
inactive: [1] 1.75% | [2] -15.3% | [3] 18.3% | [4] -76.5% | [5] 4.35% | [6] 0.75%

Nc1ncn[nH]1
inactive: [1] -5.05% | [2] 11.7% | [3] -7.75% | [4] 7.9% | [5] 18.6% | [6] -3.25%

O=C1CN=C(c2ccccc2)c2cc(Cl)ccc2N1
inactive: [1] -4.7% | [2] 11.9% | [3] 3.35% | [4] 16.1% | [5] 8.55% | [6] 32.2%

C=CC1CN2CCC1CC2C(O)c1ccnc2ccccc12 (configuration not stated)
inactive: [1] 11.9% | [2] -3.7% | [3] 5.95% | [4] 10.9% | [5] 20.1% | [6] 4.1%

CN1C2CCC1[C@@H](COC(=O)c1ccccc1)[C@@H](O)C2 (some centres not stated)
inactive: [1] -9.15% | [2] -14.6% | [3] -15.6% | [4] -27.4% | [5] -3.55% | [6] -61%

C=CCN1CN(c2ccccc2)C2(CCN(CCCC3(c4ccc(F)cc4)OCCO3)CC2)C1=O
inactive: [1] -18.1% | [2] -7.55% | [3] 1.4% | [4] 0.4% | [5] 0.7% | [6] -13.8%

CCC1c2cc(O)c(OC)cc2CCN1C (configuration not stated)
inactive: [1] -7.7% | [2] -0.9% | [3] 2.45% | [4] -14.9% | [5] -7.75% | [6] -8%

NCC(O)CSP(=O)(O)O (configuration not stated)
inactive: [1] -10.9% | [2] -9.85% | [3] -18.9% | [4] 24.5% | [5] -3.8% | [6] -0.6%

C=CC1CC=CCC1 (configuration not stated)
inactive: [1] -7.1% | [2] -5.2% | [3] 9.15% | [4] -25.2% | [5] -0.55% | [6] -11.9%

O=S1(=O)CCCCO1
inactive: [1] -6% | [2] 1.65% | [3] -10.9% | [4] 17.2% | [5] -8.95% | [6] 4.4%

CCCCP(CCCC)CCCC
inactive: [1] -10% | [2] 0.95% | [3] 4.15% | [4] 19.2% | [5] 51% | [6] 19.6%

Nc1ccccc1Nc1ccccc1C(=O)[O-].Nc1ccccc1Nc1ccccc1C(=O)[O-].[Cu+2]
inactive: [1] -3.5% | [2] 7.8% | [3] -19.5% | [4] -3.3% | [5] -11.8% | [6] 7.75%

CN(C)C(=O)NC(O)C(Cl)(Cl)Cl (configuration not stated)
inactive: [1] -20.4% | [2] -8.35% | [3] -5.45% | [4] -21.1% | [5] -4.25% | [6] 19.1%

O=NC1C(=O)NC(=O)NC1=O
inactive: [1] 1.75% | [2] -5.85% | [3] 3.45% | [4] 14.7% | [5] 11.7% | [6] -3.65%

CO[C@H]1C[C@H](O[C@H]2CC[C@@]3(C)[C@H](CC[C@@H]4[C@@H]3CC[C@]3(C)[C@@H](C5=CC(=O)OC5)CC[C@]43O)C2)O[C@H](C)[C@H]1O
inactive: [1] 33.2% | [2] 5.95% | [3] 17.8% | [4] 23.1% | [5] 14.6% | [6] -49%

CCOC(=O)c1c(SC)nc(-c2ccc(Cl)cc2)sc1=N
inactive: [1] 18.4% | [2] 19.6% | [3] 24.8% | [4] 25.9% | [5] 28.1% | [6] -19.7%

CN1C(=O)C2(c3ccccc31)C1CC3C(CO1)C1C2C3(CO)CN1C#N (configuration not stated)
inactive: [1] 34.1% | [2] 12.9% | [3] -39.2% | [4] 1.1% | [5] -22.1% | [6] -6.8%

NCCCN1CCN(c2ccccc2)CC1
inactive: [1] -0.45% | [2] -30.2% | [3] -12.6% | [4] 26% | [5] -28.6% | [6] -39.5%

CC(O)C[As](=O)(O)c1cccc(Cl)c1 (configuration not stated)
inactive: [1] 2.05% | [2] 33.9% | [3] 10.3% | [4] -0.7% | [5] 37.5% | [6] 39.5%

Cc1cc(C)c(C#N)c(SSC(Cl)(Cl)Cl)n1
inactive: [1] 5.75% | [2] 18.9% | [3] 59.2% | [4] 15.1% | [5] 61.9% | [6] 40.9%

C/C=C/CC1(CC)C(=O)NC(=S)NC1=O
inactive: [1] 3.8% | [2] 7% | [3] 7.15% | [4] 9% | [5] 2.35% | [6] 13.6%

CCOC(=N)CC(O)C(Cl)(Cl)Cl (configuration not stated)
inactive: [1] -2.05% | [2] 1.7% | [3] -10.1% | [4] -47.2% | [5] 22% | [6] -6.25%

O=C(NCCO)c1cc([N+](=O)[O-])cc([N+](=O)[O-])c1
inactive: [1] -37.9% | [2] -4.25% | [3] -1.25% | [4] -25.9% | [5] -11.7% | [6] 3.4%

O=[N+]([O-])c1ccc(/C=C/C=C/C=C/C=C/c2ccc(S(=O)(=O)F)cc2Cl)c(Cl)c1
inactive: [1] -1.05% | [2] -2.85% | [3] -14.8% | [4] 7.15% | [5] -10.3% | [6] -1.2%

CC(Nc1c([N+](=O)[O-])ccc(C(=O)NCCN(C)C)c1[N+](=O)[O-])C(=O)Nc1ccc(N(CCCl)CCCl)cc1 (configuration not stated)
inactive: [1] -34.6% | [2] -9.75% | [3] 0.75% | [4] 7.35% | [5] -8.05% | [6] -7.75%
